Experimental data reported in PubChem BioAssay AID1159580 (chemical genetic matrix, 2015).
Hit rate of the full screen: of about 5,500 compounds, about 2,000 (36%) were called active. Roughly 18% stayed inconclusive and do not appear here. Rule as the data show it: active = normalized growth mostly below about 0.91 (no sharp cut-off); inconclusive = no clear call, values can overlap the other calls; inactive = mostly above about 0.92. This is one part of the list.

Test: chemical genetic growth profiling, strain panel (AID 1159580);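 also: tested at 20 µM; growth read once vehicle control cultures reached saturation at 30 °C; 1 = growth at the plate median or of vehicle wells; lower values mean less growth of the strain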
Conditions: growth OD

Measured: normalized growth

COc1cc(-c2coc3cc(OCc4ccccc4)c(OC)c(O)c3c2=O)cc(OCc2ccccc2)c1OC
inactive: S. cerevisiae deletion strains, locus YAL013W, strain DEP1, active compounds read low 1.04 | S. cerevisiae deletion strains, locus YBR021W, strain FUR4, active compounds read low 1.01 | S. cerevisiae deletion strains, locus YBR229C, strain ROT2, active compounds read low 0.995 | S. cerevisiae deletion strains, locus YCL029C, strain bik1, active compounds read low 0.981 | S. cerevisiae deletion strains, locus YDL035C, strain GPR1, active compounds read low 1.03 | S. cerevisiae deletion strains, locus YDL074C, strain BRE1, active compounds read low 1.02 | S. cerevisiae deletion strains, locus YDL101C, strain DUN1, active compounds read low 0.99 | S. cerevisiae deletion strains, locus YDL185W, strain tfp1, active compounds read low 0.989 | S. cerevisiae deletion strains, locus YDL192W, strain arf1, active compounds read low 0.981 | S. cerevisiae deletion strains, locus YDR101C, strain arx1, active compounds read low 0.991 | S. cerevisiae deletion strains, locus YDR150W, strain NUM1, active compounds read low 1.01 | S. cerevisiae deletion strains, locus YDR162C, strain NBP2, active compounds read low 1.02 | S. cerevisiae deletion strains, locus YDR318W, strain mcm21, active compounds read low 0.992 | S. cerevisiae deletion strains, locus YDR388W, active compounds read low 0.981 | S. cerevisiae deletion strains, locus YDR502C, strain sam2, active compounds read low 0.991 | S. cerevisiae deletion strains, locus YEL061C, strain CIN8, active compounds read low 1.01 | S. cerevisiae deletion strains, locus YER110C, active compounds read low 0.974 | S. cerevisiae deletion strains, locus YER155C, strain BEM2, active compounds read low 0.999 | S. cerevisiae deletion strains, locus YER167W, strain BCK2, active compounds read low 1 | S. cerevisiae deletion strains, locus YGL078C, strain dbp3, active compounds read low 0.988 | S. cerevisiae deletion strains, locus YGL086W, strain mad1, active compounds read low 0.975 | S. cerevisiae deletion strains, locus YGL248W, strain PDE1, active compounds read low 0.973 | S. cerevisiae deletion strains, locus YGR078C, strain PAC10, active compounds read low 1 | S. cerevisiae deletion strains, locus YGR135W, strain pre9, active compounds read low 0.986 | S. cerevisiae deletion strains, locus YGR229C, strain SMI1, active compounds read low 1.04 | S. cerevisiae deletion strains, locus YGR252W, strain gcn5, active compounds read low 1.07 | S. cerevisiae deletion strains, locus YHR030C, strain SLT2, active compounds read low 0.989 | S. cerevisiae deletion strains, locus YHR079C, strain IRE1 (second series), active compounds read low 0.98 | S. cerevisiae deletion strains, locus YHR094C, strain hxt1, active compounds read low 0.978 | S. cerevisiae deletion strains, locus YHR129C, strain ARP1, active compounds read low 0.986 | S. cerevisiae deletion strains, locus YHR200W, strain rpn10, active compounds read low 0.988 | S. cerevisiae deletion strains, locus YIL066C, strain RNR3, active compounds read low 0.982 | S. cerevisiae deletion strains, locus YIL073C, strain SPO22, active compounds read low 0.969 | S. cerevisiae deletion strains, locus YIL125W, strain kgd1, active compounds read low 0.984 | S. cerevisiae deletion strains, locus YIR030C, strain dcg1, active compounds read low 0.988 | S. cerevisiae deletion strains, locus YJL095W, strain BCK1, active compounds read low 0.972 | S. cerevisiae deletion strains, locus YJL134W, strain LCB3, active compounds read low 0.993 | S. cerevisiae deletion strains, locus YJL168C, strain set2, active compounds read low 0.977 | S. cerevisiae deletion strains, locus YJL187C, strain SWE1 (second series), active compounds read low 0.968 | S. cerevisiae deletion strains, locus YJR043C, strain POL32, active compounds read low 1.04 | S. cerevisiae deletion strains, locus YJR075W, strain HOC1, active compounds read low 1.01 | S. cerevisiae deletion strains, locus YKL009W, strain mrt4, active compounds read low 0.968 | S. cerevisiae deletion strains, locus YKL068W, active compounds read low 0.992 | S. cerevisiae deletion strains, locus YKL085W, strain MDH1 (second series), active compounds read low 1.03 | S. cerevisiae deletion strains, locus YKL085W, strain MDH1, active compounds read low 1.03 | S. cerevisiae deletion strains, locus YKL190W, strain CNB1, active compounds read low 1.01 | S. cerevisiae deletion strains, locus YKR001C, strain vps1, active compounds read low 0.964 | S. cerevisiae deletion strains, locus YLR039C, strain RIC1, active compounds read low 1.05 | S. cerevisiae deletion strains, locus YLR058C, strain SHM2, active compounds read low 0.989 | S. cerevisiae deletion strains, locus YLR102C, strain apc9, active compounds read low 0.98 | S. cerevisiae deletion strains, locus YLR262C, strain YPT6, active compounds read low 1.08 | S. cerevisiae deletion strains, locus YLR268W, strain sec22, active compounds read low 0.967 | S. cerevisiae deletion strains, locus YLR330W, strain CHS5, active compounds read low 0.994 | S. cerevisiae deletion strains, locus YLR342W, strain FKS1 (second series), active compounds read low 1.02 | S. cerevisiae deletion strains, locus YLR371W, strain rom2, active compounds read low 0.97 | S. cerevisiae deletion strains, locus YLR418C, strain cdc73, active compounds read low 0.983 | S. cerevisiae deletion strains, locus YML016C, strain PPZ1, active compounds read low 0.991 | S. cerevisiae deletion strains, locus YML032C, strain rad52, active compounds read low 1 | S. cerevisiae deletion strains, locus YML124C, strain tub3, active compounds read low 0.983 | S. cerevisiae deletion strains, locus YMR078C, strain ctf18, active compounds read low 0.975 | S. cerevisiae deletion strains, locus YMR223W, strain ubp8, active compounds read low 0.99 | S. cerevisiae deletion strains, locus YMR307W, strain GAS1, active compounds read low 1.12 | S. cerevisiae deletion strains, locus YNL067W, strain RPL9B, active compounds read low 0.984 | S. cerevisiae deletion strains, locus YNL233W, strain BNI4, active compounds read low 0.977 | S. cerevisiae deletion strains, locus YNL250W, strain rad50, active compounds read low 0.971 | S. cerevisiae deletion strains, locus YNL271C, strain bni1, active compounds read low 0.981 | S. cerevisiae deletion strains, locus YNL298W, strain CLA4, active compounds read low 0.982 | S. cerevisiae deletion strains, locus YNL307C, strain MCK1, active compounds read low 0.969 | S. cerevisiae deletion strains, locus YNL322C, strain KRE1, active compounds read low 0.999 | S. cerevisiae deletion strains, locus YNR052C, strain pop2, active compounds read low 0.991 | S. cerevisiae deletion strains, locus YOL006C, strain TOP1, active compounds read low 0.936 | S. cerevisiae deletion strains, locus YOL012C, strain htz1 0.883 | S. cerevisiae deletion strains, locus YOL147C, strain pex11, active compounds read low 0.989 | S. cerevisiae deletion strains, locus YOR061W, strain CKA2, active compounds read low 0.989 | S. cerevisiae deletion strains, locus YOR069W, strain VPS5, active compounds read low 0.99 | S. cerevisiae deletion strains, locus YOR136W, strain idh2, active compounds read low 0.98 | S. cerevisiae deletion strains, locus YOR144C, strain elg1, active compounds read low 1 | S. cerevisiae deletion strains, locus YOR184W, strain ser1, active compounds read low 0.979 | S. cerevisiae deletion strains, locus YOR316C, strain cot1, active compounds read low 0.981 | S. cerevisiae deletion strains, locus YPL055C, strain LGE1, active compounds read low 0.987 | S. cerevisiae deletion strains, locus YPR119W, strain clb2, active compounds read low 0.981 | S. cerevisiae deletion strains, locus YPR141C, strain kar3, active compounds read low 0.963 | S. cerevisiae deletion strains, locus YPR163C, strain tif3, active compounds read low 0.989 | S. cerevisiae deletion strains, locus YPR167C, strain met16, active compounds read low 0.988 | S. cerevisiae deletion strains, strain wtn01, active compounds read low 0.981 | S. cerevisiae strains, strain wild type, active compounds read low 1
